# What was measured:
# Test in all cases: DAPPL (digital affinity profiling via proximity ligation, sequencing); 10 mM Tris-HCl pH 7.5, 50 mM NaCl, 1 mM DTT, 4% glycerol, room temperature, 30 min; GST-TFs on glutathione beads, 16-mer random dsDNA library, 0.1% formaldehyde crosslink after washing; high values mean tight binding
# FLI1 = target: T1, FLI1 (Homo sapiens, UniProt Q01543 1-452); details: protein: recombinant; tags: N-terminal GST; dsDNA, one strand shown
# T1 sequence: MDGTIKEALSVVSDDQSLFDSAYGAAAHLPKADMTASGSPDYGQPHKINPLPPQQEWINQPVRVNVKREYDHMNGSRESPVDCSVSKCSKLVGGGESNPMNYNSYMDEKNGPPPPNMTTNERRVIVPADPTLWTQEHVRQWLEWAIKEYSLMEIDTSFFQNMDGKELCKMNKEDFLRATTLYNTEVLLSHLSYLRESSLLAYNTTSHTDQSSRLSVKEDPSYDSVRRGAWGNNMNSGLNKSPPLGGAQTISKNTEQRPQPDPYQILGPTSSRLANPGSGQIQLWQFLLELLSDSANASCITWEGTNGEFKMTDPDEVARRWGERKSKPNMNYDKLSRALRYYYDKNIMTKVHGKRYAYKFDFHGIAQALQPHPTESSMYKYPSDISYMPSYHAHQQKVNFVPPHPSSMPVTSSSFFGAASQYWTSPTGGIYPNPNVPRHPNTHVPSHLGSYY
# Procedure, shortened: (§1)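 Sequencing on an Illumina NextSeq500 followed washing, crosslinking with 0.1% formaldehyde, proximity ligation (BsaI/T4 ligase, 1 h, 37 °C) and PCR amplification of pools that had been incubated for 30 min at room temperature with 200 nmole of a random double-stranded 16-mer DNA library in Tris/NaCl/DTT/glycerol buffer. Each pool held DNA-barcoded human transcription factors, expressed in yeast as GST fusions and captured on glutathione beads, plus a tag-only sample. Binding signal is a hexamer's read frequency for a factor divided by its frequency in the tag-only sample.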
# ELK1 = target: T2, ELK1 (Homo sapiens, UniProt P19419 1-428); details: protein: recombinant; tags: N-terminal GST; dsDNA, one strand shown
# T2 sequence: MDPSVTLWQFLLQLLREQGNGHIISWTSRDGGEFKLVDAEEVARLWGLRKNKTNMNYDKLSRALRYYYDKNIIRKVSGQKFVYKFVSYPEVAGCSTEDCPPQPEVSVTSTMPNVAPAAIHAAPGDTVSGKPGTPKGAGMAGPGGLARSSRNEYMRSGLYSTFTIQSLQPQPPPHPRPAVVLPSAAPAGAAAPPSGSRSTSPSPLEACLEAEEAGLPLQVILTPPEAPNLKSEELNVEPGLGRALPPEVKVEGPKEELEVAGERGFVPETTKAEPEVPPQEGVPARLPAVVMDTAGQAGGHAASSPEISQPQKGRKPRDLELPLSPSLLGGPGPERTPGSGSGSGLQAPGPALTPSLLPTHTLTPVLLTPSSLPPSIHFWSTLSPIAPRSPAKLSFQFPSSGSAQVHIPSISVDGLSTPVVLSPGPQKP
# Procedure, shortened: as §1
# GABPA = target: T3, GABPA (Homo sapiens, UniProt Q06546 1-454); details: protein: recombinant; tags: N-terminal GST; dsDNA, one strand shown
# T3 sequence: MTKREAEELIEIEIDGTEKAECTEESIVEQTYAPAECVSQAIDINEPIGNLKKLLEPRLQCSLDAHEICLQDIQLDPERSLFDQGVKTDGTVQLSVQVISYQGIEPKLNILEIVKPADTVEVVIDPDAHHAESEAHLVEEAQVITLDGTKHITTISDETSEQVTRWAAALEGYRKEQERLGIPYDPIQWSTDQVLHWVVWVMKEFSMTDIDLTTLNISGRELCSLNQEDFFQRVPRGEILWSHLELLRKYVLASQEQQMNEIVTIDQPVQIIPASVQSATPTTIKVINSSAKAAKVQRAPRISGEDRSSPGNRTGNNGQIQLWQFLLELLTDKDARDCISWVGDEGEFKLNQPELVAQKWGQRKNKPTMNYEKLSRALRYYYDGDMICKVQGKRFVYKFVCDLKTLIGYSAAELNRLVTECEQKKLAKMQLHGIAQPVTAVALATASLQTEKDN
# Procedure, shortened: as §1
# ERG = target: T4, ERG (Homo sapiens, UniProt P11308 1-479); details: protein: recombinant; tags: N-terminal GST; dsDNA, one strand shown
# T4 sequence: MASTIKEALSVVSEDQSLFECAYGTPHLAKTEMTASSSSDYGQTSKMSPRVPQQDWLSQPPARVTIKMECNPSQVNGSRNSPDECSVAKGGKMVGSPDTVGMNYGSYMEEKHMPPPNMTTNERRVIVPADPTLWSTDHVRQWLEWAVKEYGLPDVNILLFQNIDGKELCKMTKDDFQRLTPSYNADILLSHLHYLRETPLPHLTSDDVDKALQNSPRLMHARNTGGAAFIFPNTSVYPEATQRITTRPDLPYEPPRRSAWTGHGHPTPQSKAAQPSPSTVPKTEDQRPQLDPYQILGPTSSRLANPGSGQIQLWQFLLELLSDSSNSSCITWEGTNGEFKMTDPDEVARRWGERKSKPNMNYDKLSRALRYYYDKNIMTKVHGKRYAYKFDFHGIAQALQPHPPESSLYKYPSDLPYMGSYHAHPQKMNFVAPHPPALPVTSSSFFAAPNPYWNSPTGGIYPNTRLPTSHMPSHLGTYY
# Procedure, shortened: as §1
# ELF1 = ELF1 (Homo sapiens, UniProt P32519 1-619); details: protein: recombinant; tags: N-terminal GST; dsDNA, one strand shown
# Procedure, shortened: as §1
# EHF = target: T5, EHF (Homo sapiens, UniProt Q9NZC4 1-300); details: protein: recombinant; tags: N-terminal GST; dsDNA, one strand shown
# T5 sequence: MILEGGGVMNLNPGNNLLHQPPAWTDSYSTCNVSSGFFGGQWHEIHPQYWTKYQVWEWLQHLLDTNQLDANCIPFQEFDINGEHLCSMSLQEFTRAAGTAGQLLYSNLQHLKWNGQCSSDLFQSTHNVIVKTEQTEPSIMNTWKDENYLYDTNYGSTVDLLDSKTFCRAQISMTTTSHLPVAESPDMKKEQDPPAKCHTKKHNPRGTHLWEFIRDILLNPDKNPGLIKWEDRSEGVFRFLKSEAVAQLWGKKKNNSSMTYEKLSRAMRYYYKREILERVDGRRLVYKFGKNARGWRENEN
# Procedure, shortened: as §1
# SPI1 = SPI1 (Homo sapiens, UniProt P17947 1-270); details: protein: recombinant; tags: N-terminal GST; dsDNA, one strand shown
# Procedure, shortened: as §1
# SPIB = SPIB (Homo sapiens, UniProt Q01892 1-262); details: protein: recombinant; tags: N-terminal GST; dsDNA, one strand shown
# Procedure, shortened: as §1
# ELK3 = target: T6, ELK3 (Homo sapiens, UniProt P41970 1-407); details: protein: recombinant; tags: N-terminal GST; dsDNA, one strand shown
# T6 sequence: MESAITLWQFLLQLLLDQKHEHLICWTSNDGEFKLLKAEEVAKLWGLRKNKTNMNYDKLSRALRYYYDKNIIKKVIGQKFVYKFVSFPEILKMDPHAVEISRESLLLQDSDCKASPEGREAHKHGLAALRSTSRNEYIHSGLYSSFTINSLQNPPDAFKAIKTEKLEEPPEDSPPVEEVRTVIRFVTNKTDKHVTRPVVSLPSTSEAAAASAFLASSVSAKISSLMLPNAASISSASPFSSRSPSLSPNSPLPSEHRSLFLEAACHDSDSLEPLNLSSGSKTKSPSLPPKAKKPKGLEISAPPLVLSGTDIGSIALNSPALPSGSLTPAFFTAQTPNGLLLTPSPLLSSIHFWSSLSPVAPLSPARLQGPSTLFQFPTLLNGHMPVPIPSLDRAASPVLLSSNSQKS
# Procedure, shortened: as §1
# FEV = target: T7, FEV (Homo sapiens, UniProt Q99581 1-238); details: protein: recombinant; tags: N-terminal GST; dsDNA, one strand shown
# T7 sequence: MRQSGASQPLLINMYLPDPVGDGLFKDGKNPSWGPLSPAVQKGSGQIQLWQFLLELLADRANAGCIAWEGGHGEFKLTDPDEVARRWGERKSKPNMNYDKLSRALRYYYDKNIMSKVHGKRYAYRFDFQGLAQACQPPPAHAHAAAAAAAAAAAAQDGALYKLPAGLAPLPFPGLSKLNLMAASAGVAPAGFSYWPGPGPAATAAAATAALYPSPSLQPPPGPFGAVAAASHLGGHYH
# Procedure, shortened: as §1
# ETV5 = ETV5 (Homo sapiens, UniProt P41161 1-510); details: protein: recombinant; tags: N-terminal GST; dsDNA, one strand shown
# Procedure, shortened: as §1
# HSF1 = HSF1 (Homo sapiens, UniProt Q00613 1-529); details: protein: recombinant; tags: N-terminal GST; chain copies: 3; dsDNA, one strand shown
# Procedure, shortened: as §1
# SPIC = target: T8, SPIC (Homo sapiens, UniProt Q8N5J4 1-248); details: protein: recombinant; tags: N-terminal GST; dsDNA, one strand shown
# T8 sequence: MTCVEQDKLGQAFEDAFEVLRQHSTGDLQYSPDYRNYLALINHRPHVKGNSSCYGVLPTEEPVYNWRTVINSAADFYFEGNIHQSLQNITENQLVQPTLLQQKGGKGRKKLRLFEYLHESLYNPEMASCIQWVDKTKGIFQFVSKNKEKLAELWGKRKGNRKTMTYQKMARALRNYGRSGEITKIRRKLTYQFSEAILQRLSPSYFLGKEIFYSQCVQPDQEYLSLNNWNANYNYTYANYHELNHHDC
# Procedure, shortened: as §1
# ELF4 = ELF4 (Homo sapiens, UniProt Q99607 1-663); details: protein: recombinant; tags: N-terminal GST; dsDNA, one strand shown
# Procedure, shortened: as §1
# ELK4 = target: T9, ELK4 (Homo sapiens, UniProt P28324-2 1-405); details: protein: recombinant; tags: N-terminal GST; dsDNA, one strand shown
# T9 sequence: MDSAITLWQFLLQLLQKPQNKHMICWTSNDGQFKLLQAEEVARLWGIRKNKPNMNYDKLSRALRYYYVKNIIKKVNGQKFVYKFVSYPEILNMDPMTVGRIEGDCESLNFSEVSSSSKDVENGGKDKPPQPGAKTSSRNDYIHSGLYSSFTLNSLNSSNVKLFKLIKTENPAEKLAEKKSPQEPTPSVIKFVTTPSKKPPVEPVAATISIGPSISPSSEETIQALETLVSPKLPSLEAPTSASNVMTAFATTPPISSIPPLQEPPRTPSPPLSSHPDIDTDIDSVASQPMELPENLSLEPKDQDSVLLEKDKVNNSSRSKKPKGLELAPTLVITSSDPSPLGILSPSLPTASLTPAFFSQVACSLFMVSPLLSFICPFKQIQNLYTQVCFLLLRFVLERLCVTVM
# Procedure, shortened: as §1
# ETV2 = target: T10, ETV2 (Homo sapiens, UniProt O00321 1-342); details: protein: recombinant; tags: N-terminal GST; dsDNA, one strand shown
# T10 sequence: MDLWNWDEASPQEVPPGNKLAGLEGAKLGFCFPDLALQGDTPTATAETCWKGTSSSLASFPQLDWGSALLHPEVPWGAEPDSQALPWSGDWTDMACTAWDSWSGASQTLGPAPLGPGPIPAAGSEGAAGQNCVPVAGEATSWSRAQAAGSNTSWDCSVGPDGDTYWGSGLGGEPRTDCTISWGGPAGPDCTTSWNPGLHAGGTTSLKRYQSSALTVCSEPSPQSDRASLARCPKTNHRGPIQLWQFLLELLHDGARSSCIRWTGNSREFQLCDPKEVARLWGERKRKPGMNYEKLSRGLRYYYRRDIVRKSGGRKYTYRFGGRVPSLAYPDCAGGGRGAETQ
# Procedure, shortened: as §1
# ELF3 = target: T11, ELF3 (Homo sapiens, UniProt P78545 1-371); details: protein: recombinant; tags: N-terminal GST; dsDNA, one strand shown
# T11 sequence: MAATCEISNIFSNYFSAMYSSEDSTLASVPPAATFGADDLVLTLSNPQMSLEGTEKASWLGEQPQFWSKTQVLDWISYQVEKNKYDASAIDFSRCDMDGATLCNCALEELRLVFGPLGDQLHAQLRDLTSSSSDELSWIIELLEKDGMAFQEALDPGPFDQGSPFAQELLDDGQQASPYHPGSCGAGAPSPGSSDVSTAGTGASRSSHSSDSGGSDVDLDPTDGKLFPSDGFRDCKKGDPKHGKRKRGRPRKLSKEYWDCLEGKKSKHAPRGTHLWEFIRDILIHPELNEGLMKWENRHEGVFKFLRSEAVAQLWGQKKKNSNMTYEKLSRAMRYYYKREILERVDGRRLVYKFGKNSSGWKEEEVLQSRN
# Procedure, shortened: as §1
# CRX = CRX (Homo sapiens, UniProt O43186 1-299); details: protein: recombinant; tags: N-terminal GST; dsDNA, one strand shown
# Procedure, shortened: as §1
# ETV1 = ETV1 (Homo sapiens, UniProt P50549 1-477); details: protein: recombinant; tags: N-terminal GST; dsDNA, one strand shown
# Procedure, shortened: as §1
# Sequence of CRX (O43186 whole entry): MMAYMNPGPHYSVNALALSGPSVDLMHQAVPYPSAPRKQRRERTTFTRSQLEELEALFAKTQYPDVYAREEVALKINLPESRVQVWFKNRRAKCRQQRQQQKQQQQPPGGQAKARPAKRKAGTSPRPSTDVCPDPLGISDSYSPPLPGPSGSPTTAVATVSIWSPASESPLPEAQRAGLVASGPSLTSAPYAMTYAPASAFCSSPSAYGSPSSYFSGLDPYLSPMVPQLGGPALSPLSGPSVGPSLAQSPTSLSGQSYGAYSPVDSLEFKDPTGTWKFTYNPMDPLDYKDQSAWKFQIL
# Sequence of HSF1 (Q00613 whole entry): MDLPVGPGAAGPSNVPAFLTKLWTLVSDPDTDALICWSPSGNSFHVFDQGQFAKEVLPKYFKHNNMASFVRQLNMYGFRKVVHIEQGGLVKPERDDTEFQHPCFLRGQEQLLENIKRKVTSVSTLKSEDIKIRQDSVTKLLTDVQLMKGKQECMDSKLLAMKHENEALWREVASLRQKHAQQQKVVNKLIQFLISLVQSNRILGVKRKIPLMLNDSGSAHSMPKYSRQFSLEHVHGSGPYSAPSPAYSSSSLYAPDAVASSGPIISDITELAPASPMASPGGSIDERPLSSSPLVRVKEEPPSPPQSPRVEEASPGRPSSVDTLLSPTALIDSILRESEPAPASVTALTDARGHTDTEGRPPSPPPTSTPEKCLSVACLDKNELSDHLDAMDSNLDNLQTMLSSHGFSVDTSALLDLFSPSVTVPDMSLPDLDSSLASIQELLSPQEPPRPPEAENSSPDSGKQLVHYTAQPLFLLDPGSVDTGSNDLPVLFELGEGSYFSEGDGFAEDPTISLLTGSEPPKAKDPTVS
# Sequence of ELF4 (Q99607 whole entry): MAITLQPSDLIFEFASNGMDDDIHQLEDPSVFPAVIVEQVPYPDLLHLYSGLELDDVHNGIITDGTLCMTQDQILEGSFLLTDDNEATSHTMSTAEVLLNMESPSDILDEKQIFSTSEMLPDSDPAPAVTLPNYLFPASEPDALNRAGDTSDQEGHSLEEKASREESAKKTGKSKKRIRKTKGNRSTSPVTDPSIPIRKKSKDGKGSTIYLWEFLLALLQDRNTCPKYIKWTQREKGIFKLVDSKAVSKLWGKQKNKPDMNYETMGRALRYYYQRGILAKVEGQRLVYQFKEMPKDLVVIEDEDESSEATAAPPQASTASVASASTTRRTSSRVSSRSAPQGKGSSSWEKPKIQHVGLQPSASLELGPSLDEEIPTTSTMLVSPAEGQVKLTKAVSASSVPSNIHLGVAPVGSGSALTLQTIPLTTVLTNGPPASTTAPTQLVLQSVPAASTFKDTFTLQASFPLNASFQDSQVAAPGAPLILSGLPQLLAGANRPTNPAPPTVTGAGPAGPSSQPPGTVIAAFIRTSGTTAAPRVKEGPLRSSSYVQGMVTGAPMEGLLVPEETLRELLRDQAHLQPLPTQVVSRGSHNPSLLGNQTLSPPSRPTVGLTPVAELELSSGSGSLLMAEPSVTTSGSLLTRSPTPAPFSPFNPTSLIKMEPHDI
# Sequence of ELF1 (P32519 whole entry): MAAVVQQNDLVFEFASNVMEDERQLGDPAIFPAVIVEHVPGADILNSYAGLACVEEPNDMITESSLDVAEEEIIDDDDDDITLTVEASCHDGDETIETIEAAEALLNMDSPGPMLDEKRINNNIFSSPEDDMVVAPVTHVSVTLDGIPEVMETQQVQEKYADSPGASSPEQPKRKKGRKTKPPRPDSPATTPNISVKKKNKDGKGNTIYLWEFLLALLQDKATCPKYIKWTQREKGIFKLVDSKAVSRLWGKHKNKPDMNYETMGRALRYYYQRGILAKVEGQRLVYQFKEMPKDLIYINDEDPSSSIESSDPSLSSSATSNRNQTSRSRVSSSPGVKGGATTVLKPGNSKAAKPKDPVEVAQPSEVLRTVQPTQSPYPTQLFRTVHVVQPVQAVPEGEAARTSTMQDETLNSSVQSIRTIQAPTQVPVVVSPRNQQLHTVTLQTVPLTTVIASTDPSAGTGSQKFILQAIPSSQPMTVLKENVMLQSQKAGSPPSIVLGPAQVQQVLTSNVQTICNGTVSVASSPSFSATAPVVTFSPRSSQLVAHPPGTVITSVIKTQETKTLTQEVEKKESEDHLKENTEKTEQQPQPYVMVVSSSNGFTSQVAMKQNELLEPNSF
# Sequence of ETV1 (P50549 whole entry): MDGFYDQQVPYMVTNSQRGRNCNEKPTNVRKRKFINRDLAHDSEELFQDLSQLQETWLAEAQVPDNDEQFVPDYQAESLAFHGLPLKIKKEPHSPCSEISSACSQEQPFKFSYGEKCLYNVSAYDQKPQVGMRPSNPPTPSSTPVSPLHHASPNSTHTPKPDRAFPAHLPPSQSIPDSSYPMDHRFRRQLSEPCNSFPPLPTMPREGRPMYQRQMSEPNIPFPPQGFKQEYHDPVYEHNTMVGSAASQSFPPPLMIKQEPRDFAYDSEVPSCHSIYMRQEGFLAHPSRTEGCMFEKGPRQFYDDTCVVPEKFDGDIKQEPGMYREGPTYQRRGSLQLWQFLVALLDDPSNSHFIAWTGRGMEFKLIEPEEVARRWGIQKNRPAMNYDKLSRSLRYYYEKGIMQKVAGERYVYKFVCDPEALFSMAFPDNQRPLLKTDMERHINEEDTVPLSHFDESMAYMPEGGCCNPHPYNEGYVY
# Sequence of SPIB (Q01892 whole entry): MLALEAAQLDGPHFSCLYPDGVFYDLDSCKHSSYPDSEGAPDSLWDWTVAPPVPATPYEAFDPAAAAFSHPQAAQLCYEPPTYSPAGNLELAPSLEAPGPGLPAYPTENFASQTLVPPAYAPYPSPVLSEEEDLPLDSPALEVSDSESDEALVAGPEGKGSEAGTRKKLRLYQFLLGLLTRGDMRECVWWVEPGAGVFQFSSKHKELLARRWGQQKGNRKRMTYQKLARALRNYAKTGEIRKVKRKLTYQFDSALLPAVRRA
# Sequence of ETV5 (P41161 whole entry): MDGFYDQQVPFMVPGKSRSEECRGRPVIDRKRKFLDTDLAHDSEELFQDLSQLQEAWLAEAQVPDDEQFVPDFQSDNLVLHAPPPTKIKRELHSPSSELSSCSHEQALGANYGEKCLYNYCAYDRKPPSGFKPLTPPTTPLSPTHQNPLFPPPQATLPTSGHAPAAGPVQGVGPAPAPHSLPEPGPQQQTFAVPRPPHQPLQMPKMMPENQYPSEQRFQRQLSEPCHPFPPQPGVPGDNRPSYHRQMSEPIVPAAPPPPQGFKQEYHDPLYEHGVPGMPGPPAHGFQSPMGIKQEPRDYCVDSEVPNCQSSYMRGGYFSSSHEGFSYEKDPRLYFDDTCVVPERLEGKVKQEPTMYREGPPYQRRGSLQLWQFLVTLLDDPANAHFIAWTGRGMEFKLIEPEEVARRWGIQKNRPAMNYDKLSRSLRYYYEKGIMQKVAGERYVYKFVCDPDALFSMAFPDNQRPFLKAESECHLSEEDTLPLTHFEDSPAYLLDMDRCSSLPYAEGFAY
sequence,measurement,setting,value
TCCCTA,binding signal,FLI1,"1.35 fold enrichment (6-mer frequency, TF over GST control)"
same,binding signal,ELK1,"1.26 fold enrichment (6-mer frequency, TF over GST control)"
same,binding signal,GABPA,"1.26 fold enrichment (6-mer frequency, TF over GST control)"
same,binding signal,ERG,"1.3 fold enrichment (6-mer frequency, TF over GST control)"
same,binding signal,ELF1,"1.32 fold enrichment (6-mer frequency, TF over GST control)"
same,binding signal,EHF,"1.27 fold enrichment (6-mer frequency, TF over GST control)"
same,binding signal,SPI1,"1.52 fold enrichment (6-mer frequency, TF over GST control)"
same,binding signal,SPIB,"1.32 fold enrichment (6-mer frequency, TF over GST control)"
same,binding signal,ELK3,"1.34 fold enrichment (6-mer frequency, TF over GST control)"
same,binding signal,FEV,"1.2 fold enrichment (6-mer frequency, TF over GST control)"
same,binding signal,ETV5,"1.43 fold enrichment (6-mer frequency, TF over GST control)"
same,binding signal,HSF1,"1.32 fold enrichment (6-mer frequency, TF over GST control)"
same,binding signal,SPIC,"1.31 fold enrichment (6-mer frequency, TF over GST control)"
same,binding signal,ELF4,"1.31 fold enrichment (6-mer frequency, TF over GST control)"
same,binding signal,ELK4,"1.19 fold enrichment (6-mer frequency, TF over GST control)"
same,binding signal,ETV2,"1.25 fold enrichment (6-mer frequency, TF over GST control)"
same,binding signal,ELF3,"1.36 fold enrichment (6-mer frequency, TF over GST control)"
same,binding signal,CRX,"1.47 fold enrichment (6-mer frequency, TF over GST control)"
same,binding signal,ETV1,"1.32 fold enrichment (6-mer frequency, TF over GST control)"
